This is an account of results in PubChem BioAssay (NCI).

Compounds without any hit were thinned out: in the full panel of roughly 83,000, 20% have a hit.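 Percent growth is the endpoint: 0 to 100 indicates growth inhibition (40 means 60% inhibition), 0 means no net growth, and negative values indicate cell death.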 The source made the active and inactive calls. Rule for the calls: active = growth percent below 10; inactive = the rest.

The subject of the first assay is U251 CNS. The experiment in a line: NCI-60 one-dose screen, 48 h (100 = growth as untreated, 0 = no growth, -100 = all killed). As to conditions: 10 µM unless noted.
With `CCNC(=O)CCCCC(=O)c1c(C)[nH]c(/C=C2\N=C(c3ccc[nH]3)C=C2OC)c1C`, the growth was 1.75% (active).
On the same count and under the same terms, to `CC(=O)OCC1OC(OCC2OC(OC(C)=O)C(OC(C)=O)C(OC(C)=O)C2OC(C)=O)C(OC(C)=O)C(OC(C)=O)C1OC(C)=O` (stereo unspecified) belongs 92% (inactive); to `Clc1ccc([I+]c2ccc(Cl)cc2Cl)c(Cl)c1`, 6.72% (active).
The same measure, in the same setting: the result for `CCC(=O)Oc1cc(/C=C/C(=O)O[C@H]2C[C@H]3CN4CCc5c([nH]c6cc(OC)ccc56)[C@@H]4C[C@@H]3[C@@H](C(=O)OC)[C@@H]2OC)ccc1OC` reads 61.1% (inactive); that for `COC1=CC(c2ccc[nH]2)=N/C1=C\c1[nH]c(C)c(C(=O)CCCCC(=O)NCc2ccccc2)c1C`, 10.6% (inactive).
With `COc1ccc(-c2nnc(COc3ccc(NS(=O)(=O)c4ccc(OC)cc4)cc3F)o2)cc1`, the growth was 82.2% (inactive).
Same read-out and setting: the result for `CN1CCN(c2ccc3cc(-c4nc5ccccc5[nH]4)c(=O)oc3c2)CC1` reads 99.3% (inactive); that for `CCC1=C[C@@H]2CN(C1)Cc1c([nH]c3ccccc13)[C@@](C(=O)OC)(c1cc3c(cc1OC)N(C=O)[C@H]1[C@@](O)(C(=O)OC)[C@H](OC(C)=O)[C@]4(CC)[C@@H]5C[C@@H]5CN5CC[C@]31[C@@H]54)C2`, 11.8% (inactive); that for `O=S(=O)(c1ccccc1)n1ccc(-c2ccc3c(c2)CCO3)n1`, 73.6% (inactive).
Regarding `COC1=CC(c2ccc[nH]2)=N/C1=C\c1[nH]c(C)c(CCCn2cc(CCCCCCCCC[C@@H]3Cc4cc(O)ccc4C4CC[C@]5(C)[C@@H](O)CC[C@H]5C43)nn2)c1C` (stereo partly specified), the growth is 44.1% (inactive).
Regarding `CCn1cc(C(=O)O)c(=O)c2cc(F)c(N3CCN(S(=O)(=O)c4ccc(OC)c(OC)c4)CC3)cc21`, the growth was 106% (inactive).
Still for that read-out and setting: the result for `COc1cc2nc(SCc3cc(OC)c(OC)c(OC)c3)n(Cc3ccccc3)c(=O)c2cc1OC` reads 29% (inactive); that for `O=[N+]([O-])c1cc(S(=O)(=O)OCC2CO2)ccc1Cl` (stereo unspecified), 98.9% (inactive); that for `Nc1c(C(=O)Nc2ccccc2)sc2nc3c(cc12)CCC3`, 70.9% (inactive).
For `COc1ccc([N+](=O)[O-])c(/C=C/C(=O)c2ccccn2)c1`, the growth was 42.2% (inactive).
On the same count and under the same terms, the result for `CC(C(=O)n1cc(-c2ccccc2)c(-c2ccccc2)c1)c1ccccc1` (stereo unspecified) reads 91.1% (inactive); that for `CCNCc1ccncc1`, 94.9% (inactive).
On the same count and under the same terms, the result for `NCCSC(c1ccccc1)(c1ccccc1)c1ccccc1` reads 14.1% (inactive); that for `O=C(O)c1ccc(-n2c(=O)c3ccccc3c3ccccc3c2=O)cc1`, 102% (inactive); that for `COc1cc(/C=C2\C=C(c3ccc(F)cc3)N(Cc3ccccc3)C2=O)cc(OC)c1OC`, 48.8% (inactive).
As to `COc1ccc(/C=C2\C(=O)N(C(=O)c3csc(NC(C)=O)n3)N=C2C)cc1`, the growth was 101% (inactive).
`COc1cccc(NC(=O)Cn2cc3c(=O)oc4ccccc4c3n2)c1`: the growth is 125% (inactive).
For `CNC(C)=O`, the growth is 93.4% (inactive).
On to `C=C1C(=O)O[C@H]2[C@H](O)[C@@H](C)CCC/C(C)=C/CC[C@@]3(C)O[C@@H]3C[C@@H]12`, for which the growth is 97.3% (inactive).
The same measure, in the same setting: to `CC(=O)Nc1ccc(S(=O)(=O)NC(CCC(=O)Nc2ccc(Cl)cc2)C(=O)O)cc1` (stereo unspecified) belongs 90.6% (inactive); to `Cn1c(C(N)=O)cc2c1-c1nc(NC3CCCCC3)ncc1CCC2`, 83.8% (inactive).
`Cc1nc2sccn2c1-c1csc(Nc2ccccc2Cl)n1`: the growth is 42.1% (inactive).
Consider `Cc1ccc(Cn2c(-c3cccs3)nc3ccccc32)cc1`, for which the growth is 85.5% (inactive).
Same read-out and setting: to `COC1=CC(c2ccc[nH]2)=N/C1=C\c1[nH]c(C)c(C(=O)CCCCC(=O)Nc2ccccc2)c1C` belongs 1.79% (active); to `COc1ccc(-c2cn[nH]c2-c2cc(OC)c3c(c2)OCCO3)cc1`, 16.4% (inactive); to `COc1ccc(/C=C/c2nc(N3CCOCC3)c3cc(F)c(F)cc3n2)cc1OC`, 41.5% (inactive).
With `O=c1oc2cc(OS(=O)(=O)c3ccc(F)cc3)ccc2c2c1CCCCC2`, the growth is 57.6% (inactive).
The same measure, in the same setting: to `CCn1cc(C(=O)O)c(=O)c2cc(F)c(N3CCN(S(=O)(=O)c4ccc(Cl)cc4Cl)CC3)cc21` belongs 12.1% (inactive); to `O=C(CN1CCN(c2cc3c(cc2F)c(=O)c(C(=O)O)cn3C2CC2)CC1)Nc1ccc(C(=O)/C=C/c2ccccc2)cc1`, 14.9% (inactive); to `O=C(CC(O)c1ccncc1)c1ccccc1` (stereo unspecified), 73.4% (inactive).
With `CCn1cc(C(=O)O)c(=O)c2cc(F)c(N3CCN(S(=O)(=O)c4cccc5ccccc45)CC3)cc21`, the growth is 14.2% (inactive).
Turning to `CCN(CC)CCCC(C)N=c1cc(Nc2cc(=NC(C)CCCN(CC)CC)c3cc(OC)ccc3o2)oc2ccc(OC)cc12` (stereo unspecified), the growth was -57.6% (active).
Regarding `NC(=S)NN=C1CCCCC1`, the growth is 76.4% (inactive).

A further assay has as its system PC-3 prostate. The description is as above. The conditions noted are these: 10 µM unless noted.
As to `CCNC(=O)CCCCC(=O)c1c(C)[nH]c(/C=C2\N=C(c3ccc[nH]3)C=C2OC)c1C`, the growth is -42.2% (active).
Still for that read-out and setting: the result for `CC(=O)OCC1OC(OCC2OC(OC(C)=O)C(OC(C)=O)C(OC(C)=O)C2OC(C)=O)C(OC(C)=O)C(OC(C)=O)C1OC(C)=O` (stereo unspecified) reads 93.5% (inactive); that for `Clc1ccc([I+]c2ccc(Cl)cc2Cl)c(Cl)c1`, 9.9% (active); that for `CCC(=O)Oc1cc(/C=C/C(=O)O[C@H]2C[C@H]3CN4CCc5c([nH]c6cc(OC)ccc56)[C@@H]4C[C@@H]3[C@@H](C(=O)OC)[C@@H]2OC)ccc1OC`, 65.1% (inactive).
Take `COC1=CC(c2ccc[nH]2)=N/C1=C\c1[nH]c(C)c(C(=O)CCCCC(=O)NCc2ccccc2)c1C`: the growth was -13.9% (active).
On the same count and under the same terms, to `COc1ccc(-c2nnc(COc3ccc(NS(=O)(=O)c4ccc(OC)cc4)cc3F)o2)cc1` belongs 56.3% (inactive).
Same read-out and setting: the result for `CN1CCN(c2ccc3cc(-c4nc5ccccc5[nH]4)c(=O)oc3c2)CC1` reads 83.2% (inactive); that for `CCC1=C[C@@H]2CN(C1)Cc1c([nH]c3ccccc13)[C@@](C(=O)OC)(c1cc3c(cc1OC)N(C=O)[C@H]1[C@@](O)(C(=O)OC)[C@H](OC(C)=O)[C@]4(CC)[C@@H]5C[C@@H]5CN5CC[C@]31[C@@H]54)C2`, 7.43% (active).
Still for that read-out and setting: the result for `O=S(=O)(c1ccccc1)n1ccc(-c2ccc3c(c2)CCO3)n1` reads 84.2% (inactive); that for `COC1=CC(c2ccc[nH]2)=N/C1=C\c1[nH]c(C)c(CCCn2cc(CCCCCCCCC[C@@H]3Cc4cc(O)ccc4C4CC[C@]5(C)[C@@H](O)CC[C@H]5C43)nn2)c1C` (stereo partly specified), 45% (inactive); that for `CCn1cc(C(=O)O)c(=O)c2cc(F)c(N3CCN(S(=O)(=O)c4ccc(OC)c(OC)c4)CC3)cc21`, 90% (inactive).
For `COc1cc2nc(SCc3cc(OC)c(OC)c(OC)c3)n(Cc3ccccc3)c(=O)c2cc1OC`, the growth was 48.8% (inactive).
For `O=[N+]([O-])c1cc(S(=O)(=O)OCC2CO2)ccc1Cl` (stereo unspecified), the growth was 83.7% (inactive).
The same measure, in the same setting: to `Nc1c(C(=O)Nc2ccccc2)sc2nc3c(cc12)CCC3` belongs 81% (inactive); to `COc1ccc([N+](=O)[O-])c(/C=C/C(=O)c2ccccn2)c1`, 82.1% (inactive); to `CC(C(=O)n1cc(-c2ccccc2)c(-c2ccccc2)c1)c1ccccc1` (stereo unspecified), 95.9% (inactive).
Take `CCNCc1ccncc1`: the growth was 85.2% (inactive).
On the same count and under the same terms, to `NCCSC(c1ccccc1)(c1ccccc1)c1ccccc1` belongs 19.4% (inactive); to `O=C(O)c1ccc(-n2c(=O)c3ccccc3c3ccccc3c2=O)cc1`, 98.9% (inactive).
The same measure, in the same setting: the result for `COc1cc(/C=C2\C=C(c3ccc(F)cc3)N(Cc3ccccc3)C2=O)cc(OC)c1OC` reads 32.7% (inactive).
On the same count and under the same terms, the result for `COc1ccc(/C=C2\C(=O)N(C(=O)c3csc(NC(C)=O)n3)N=C2C)cc1` reads 98.9% (inactive); that for `COc1cccc(NC(=O)Cn2cc3c(=O)oc4ccccc4c3n2)c1`, 97.4% (inactive).
For the molecule `CNC(C)=O`, the growth is 96.6% (inactive).
On to `C=C1C(=O)O[C@H]2[C@H](O)[C@@H](C)CCC/C(C)=C/CC[C@@]3(C)O[C@@H]3C[C@@H]12`, for which the growth was 46.5% (inactive).
Take `CC(=O)Nc1ccc(S(=O)(=O)NC(CCC(=O)Nc2ccc(Cl)cc2)C(=O)O)cc1` (stereo unspecified): the growth was 97.5% (inactive).
On the same count and under the same terms, to `Cn1c(C(N)=O)cc2c1-c1nc(NC3CCCCC3)ncc1CCC2` belongs 94.8% (inactive); to `Cc1nc2sccn2c1-c1csc(Nc2ccccc2Cl)n1`, 53.5% (inactive).
As for `Cc1ccc(Cn2c(-c3cccs3)nc3ccccc32)cc1`, the growth was 72.2% (inactive).
Same read-out and setting: the result for `COC1=CC(c2ccc[nH]2)=N/C1=C\c1[nH]c(C)c(C(=O)CCCCC(=O)Nc2ccccc2)c1C` reads -40.5% (active); that for `COc1ccc(-c2cn[nH]c2-c2cc(OC)c3c(c2)OCCO3)cc1`, 28.4% (inactive).
With `COc1ccc(/C=C/c2nc(N3CCOCC3)c3cc(F)c(F)cc3n2)cc1OC`, the growth was 8.26% (active).
In the case of `O=c1oc2cc(OS(=O)(=O)c3ccc(F)cc3)ccc2c2c1CCCCC2`, the growth is 44.6% (inactive).
Same read-out and setting: to `CCn1cc(C(=O)O)c(=O)c2cc(F)c(N3CCN(S(=O)(=O)c4ccc(Cl)cc4Cl)CC3)cc21` belongs 1.6% (active).
On the same count and under the same terms, the result for `O=C(CN1CCN(c2cc3c(cc2F)c(=O)c(C(=O)O)cn3C2CC2)CC1)Nc1ccc(C(=O)/C=C/c2ccccc2)cc1` reads 55.2% (inactive); that for `O=C(CC(O)c1ccncc1)c1ccccc1` (stereo unspecified), -17.2% (active); that for `CCn1cc(C(=O)O)c(=O)c2cc(F)c(N3CCN(S(=O)(=O)c4cccc5ccccc45)CC3)cc21`, 7.82% (active).
The same measure, in the same setting: to `CCN(CC)CCCC(C)N=c1cc(Nc2cc(=NC(C)CCCN(CC)CC)c3cc(OC)ccc3o2)oc2ccc(OC)cc12` (stereo unspecified) belongs -26.4% (active); to `NC(=S)NN=C1CCCCC1`, 82.7% (inactive).
